Compound activity as filed in PubChem BioAssay.
Shown are actives, neighbours in structure and some others; about 6.5% of the full set was active somewhere.
VACV Venus inh = qHTS for Stage-Specific Inhibitors of Vaccinia Orthopoxvirus: Venus Reporter Primary qHTS; Vaccinia virus Venus reporter expression, fluorescence; Potency, µM (series often up to 36.5 µM), inactives show at the top dose activity change, negative = inhibition, actives largely listed as inhibitors; 330,000 tested, 0.46% active; AID 720580, 2013; calls by dose curve; tested in A549 cells; further: potency means the concentration at half of the fitted maximal effect; nearly all actives have a fitted effect of over 30% in size
HCMV inh = qHTS Assay for inhibitors of the human cytomegalovirus (HCMV). HFF cells, HCMV-luciferase reporter, 72 h; active compounds read low. activity change, negative = inhibition, % at 57.5 µM. 410,000 tested, 4.5% active. AID 1259415, 2018; in the data active means activity change below about -60%; inconclusive means no clear call, values can overlap the other calls; inactive means above about -39%
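Luciferase read-out from HCMV-luciferase-infected HFFs (MOI 1 PFU/cell) 72 h post infection at 37C; compounds added after 16 h cell attachment; activity normalized between buffer-only basal and Salinomycin (10uM) inhibitor controls.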
VACV mCherry inh = qHTS for Stage-Specific Inhibitors of Vaccinia Orthopoxvirus: mCherry Reporter Primary qHTS; Vaccinia virus mCherry reporter infection, fluorescence; Potency, µM (top dose mostly 36.5 µM), without a hit: at the top dose activity change, negative = inhibition, actives largely listed as inhibitors; 310,000 tested, 0.63% active; AID 720579, 2013; calls by dose curve; tested in A549 cells; further: potency means the concentration at half of the fitted maximal effect; nearly all actives have a fitted effect of over 35% in size
FMDV antiviral = High Throughput Screening for Foot and Mouth Disease Virus Antivirals; FMDV antiviral cell-based qHTS; Potency, µM (series often up to 57.9 µM), for the others: top-dose activity change, negative = inhibition, hits mostly inhibitors; 410,000 tested, 1.2% active; calls by dose curve; tested in HEK293T cells; further: read-out not given here; potency means the concentration at half of the fitted maximal effect; nearly all actives have a fitted effect of over 45% in size
MARV entry inh = qHTS for inhibitors of binding or entry into cells for Marburg Virus; Marburg virus pseudotyped entry inhibition, cell reporter; 300,000 tested, 1.8% active; AID 540276, 2011; Potency, µM (doses to about 37.8 µM), for inactives: at the highest dose activity change, negative = inhibition, hits mostly inhibitors; calls by dose curve; tested in HEK293 cells; further: potency means the concentration at half of the fitted maximal effect
Lassa entry inh = qHTS for Inhibitors of binding or entry into cells for Lassa Virus. Lassa virus pseudotype entry inhibition, cell reporter. Potency, µM (titrated, usually from 37.9 µM), for the others: top-dose activity change, negative = inhibition, hits mostly inhibitors. AID 540256, 2011. 300,000 tested, 1.2% active; calls by dose curve; tested in HEK293 cells; further: potency means the concentration at half of the fitted maximal effect; nearly all actives have a fitted effect of over 50% in size
Numbers without * were called inactive; i = inactive; ? = inconclusive; · = not tested or not shown; [ ] = remark or other dose. On the % scale 0 is the no-effect control and ±100 the full control effect.

SMILES	VACV Venus inh	HCMV inh	VACV mCherry inh	FMDV antiviral	MARV entry inh	Lassa entry inh
Cc1ccc2nc(CSc3nnc(-c4ccco4)n3-c3ccccc3)cc(=O)n2c1	·	-105*	·	-2%	5%	26%
CCN(CC)c1ccc(/C=N/NC(=O)CNC(=O)C2COc3ccccc3O2)c(O)c1 (configuration not stated)	?	-97*	2.8µM*	-7%	4.5µM*	11µM*
C[C@@H]1CC[C@H]2C(=O)N(Cc3cccc([N+](=O)[O-])c3)C[C@H](O)CN2[C@@H]1c1cccc(Br)c1	·	·	·	·	-10%[14.2 µM]	7%[14.3 µM]
Cc1cc(C)cc(NC(=O)c2cc(S(=O)(=O)N3CCCC3)ccc2F)c1	-22%	-39	-20%	-9%	·	-23%[46.1 µM]
Cc1cc(Br)ccc1NC(=O)c1sc2ncnc(N3CCN(c4ccccn4)CC3)c2c1C	-16%	2	i	-29%	?	?
COC(=O)c1ccc(NC(=O)C(=O)NCC(c2cccnc2)N2CCN(c3ccccc3)CC2)cc1 (configuration not stated)	-17%	?	-17%	-9%	·	-9%[46.1 µM]
O=C(CCNC(=O)c1ccc([N+](=O)[O-])cc1)NCc1ccco1	·	-72*	·	-18%	·	·
COc1ccc(OC)c(NC(=O)NNS(=O)(=O)c2ccc(C)cc2C)c1	-12%	-62*	-17%	-11%	-8%	0%
O=C(/C=C/c1ccc(F)cc1)NC(=S)N1CCCCC1c1cccnc1 (configuration not stated)	-5%	-11	?	14%	8%[46.1 µM]	14%
Cc1ccc2c(c1)C(=O)C(=O)N2Cc1ccc(OCCC(C)C)cc1	-8%	-95*	-16%	-19%	-12%[46.1 µM]	1%[46.1 µM]
N#CCCN1CCN(C(=S)c2ccc(-c3ccc(Cl)c(Cl)c3)o2)CC1	?	7	·	7%	14µM*	20µM*
Cc1occc1C(=O)NCCCCNC(=O)c1ccoc1C	·	-98*	·	-17%	-5%	11%
O=C(NC(=S)Nc1ccccc1O)c1cncc(Br)c1	?	?	14µM*	31%	-5%	-23%
c1ccc(CNc2nnnn2-c2ccccc2)cc1	·	-72*	·	20%	17%	-13%
CC(=O)Nc1ccc(S(=O)(=O)N(C)c2ccc(OCC(=O)NCCc3ccccc3F)cc2)cc1	·	-62*	·	?	·	·
O=C(CN1CCCN(Cc2ccccc2F)S1(=O)=O)Nc1ccc(F)c(Cl)c1	-7%	0	-6%	4%	·	-11%[46.1 µM]
Cn1cnnc1Sc1nc([N+](=O)[O-])nn1C	·	-6	·	4%	·	·
CCCc1cc(=O)n2[nH]c(NCc3ccccc3OC)nc2n1	-1%	16	-13%	-23%	?	14%[46.1 µM]
Cc1ccc(-n2c(=O)c3ccc(C(=O)NCc4ccccc4Cl)cc3n(Cc3cccc(F)c3)c2=O)cc1	-12%	8	-10%	13%	0%[46.1 µM]	-1%[46.1 µM]
Cc1ccc(C)c(NC(=O)Cn2cc(C(=O)C3CCCCC3)c3ccccc32)c1	-9%	-15	3%	-22%	?	?
O=C(Nc1ccccc1)Nc1cc(Cl)cc(Cl)c1	11µM*	-91*	·	-29%	?	?
CN(C)c1ccc(/C=C(\Cl)c2nc3ccccc3s2)cc1	-14%	·	i	10µM*	?	?
CCOc1ccc(CN(CCc2ccc3c(c2)OCO3)Cc2cc(OC)c(OC)cc2OC)cc1	-9%	10	i	-5%	·	-23%[46.1 µM]
COc1ccc(CN2CCCC(Cn3cc(C(=O)N4CCCC4)nn3)C2)c(O)c1 (configuration not stated)	-9%	·	-10%	-12%	·	·
COc1cc2c(cc1NC(=O)CSc1nc3ccccc3[nH]1)oc1ccccc12	-21%	?	?	-3%	21µM*	?
SMILES	VACV Venus inh	HCMV inh	VACV mCherry inh	FMDV antiviral	MARV entry inh	Lassa entry inh
COc1cc(=O)n2c(c1C(=O)NCc1ccc3c(c1)OCO3)CCN(C(=O)c1ccc(C)cc1)CC2	0%	·	i	10%	·	·
CC(=O)Nc1ccc(/C=C/c2nc3ccccc3s2)cc1	35%	·	20%	·	·	·
COc1cccc2sc(N3CCN(C(=O)CCS(=O)(=O)c4ccc(F)cc4)CC3)nc12	-27%	-88*	-25%	20µM*	·	?
O=C(NCc1ccccc1Cl)[C@@H]1[C@@H](CO)[C@@H]2Cn3c(cccc3=O)[C@@H]2N1C(=O)C1CCC1	·	3	·	·	·	·
COC(=O)CCCC1=CC2=C(c3ccccc3)C(=O)C(C)(OC(=O)C3CCCC3)C(=O)C2=CN1C1CC1 (configuration not stated)	-8%	-61*	-5%	-10%	·	·
Cc1nn(-c2ccccc2)c(Cl)c1CN(C(=O)CCl)c1ccc(Cl)cc1	-24%	-99*	-1%	-4%	?	?
C#CCOc1ccc(/C=C2\SC(=S)N(Cc3cccnc3)C2=O)cc1	2%	-73*	-5%	18%	?	8%
Cc1ccc(-c2n[nH]c(=S)n2/N=C/c2c(C)nn(-c3ccccc3)c2C)cc1	-8%	7	-11%	?	?	?
CC[C@@]1(C)Cc2c(sc3c2c(=O)n(C)c2nnc(SCc4ccccc4)n32)CO1	·	·	·	·	-1%	·
COc1ccc(-n2nc(C(=O)NCC(=O)NC3CCCCC3)c3ccccc3c2=O)c(OC)c1	-3%	22	-15%	1%	?	13µM*
CCOC(=O)N1CCC(N2Cc3cccc(C(=O)Nc4ccc(CC)cc4)c3C2=O)CC1	·	65	·	-15%	?	-16%
Cc1cccc(N(C)S(=O)(=O)c2nnc(NC(=O)C(C)Oc3ccccc3)s2)c1 (configuration not stated)	-14%	2	-15%	-21%	·	?
CCOc1ccc(Nc2nc(Nc3ccc(OCC)cc3)nc(N3CCOCC3)n2)cc1	-9%[7.34 µM]	83	-3%[7.34 µM]	-19%	?	2%[46.1 µM]
O=C(N/N=C/c1ccccc1C(=O)O)c1cc(-c2ccc3c4c(cccc24)CC3)n[nH]1	-2%	-61*	-25%	-7%	?	5%
COc1cc(C)c(CN2CCc3nnc(C(C)NC(=O)c4cc(F)ccc4F)n3CC2)cc1C (configuration not stated)	-18%	·	-19%	-16%	·	·
O=C(Nc1ccc(F)cc1C(F)(F)F)C1CCN(c2ncccn2)CC1	9%	-11	-1%	-21%	-11%[46.1 µM]	17%[46.1 µM]
O=S(=O)(Nc1nc2ccccc2nc1Nc1cccc(S(=O)(=O)N2CCCCC2)c1)c1ccccc1	?	-83*	11µM*	?	?	?
Cc1ccc(CN2C(=O)C3(c4ccccc42)N(c2ccc(C)c(Cl)c2)C(=O)CS3(=O)=O)cc1 (configuration not stated)	-7%	-2	2%	-21%	-19%[46.1 µM]	?
Cc1cccc2c1-c1sc(C(=O)N3CCN(c4cccc(Cl)c4)CC3)cc1CO2	-2%	-8	-7%	-12%	20%[46.1 µM]	·
